From PubChem BioAssay
Sm TGR inh = blocks Schistosoma mansoni thioredoxin glutathione reductase. AID 485364. Q962Y6. purified TGR, DTNB reduction, TNB absorbance 405 nm. actives 3% (n = 360,000). Potency, µM (series often up to 114 µM), usual class: inhibitors; further: nearly all actives have a fitted effect of over 60% in size
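TGR 20 nM + NADPH 100 uM (dispensed conc.), cpd preinc 15 min RT; start with NADPH (500 uM addition) then DTNB (15 mM addition). Kinetic TNB absorbance, 405 nm filter. Four-parameter Hill fit across titration.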
Pf growth 48h = P. falciparum growth inhibition at 48 hours (one generation). P. falciparum luciferase growth in erythrocytes, 48 h. Potency, µM (highest dose often 28.7 µM), most hits filed as inhibitors. actives 5.9% (n = 310,000). AID 504832
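Firefly luciferase activity from engineered P. falciparum reports growth; inhibitors lower the luminescent signal. Cultures contained 2% hematocrit erythrocytes at 0.1% final parasitemia.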
Shiga inhibitor = blocks Shiga toxin action in Vero cells; Vero cells, Shiga toxin protein synthesis inhibition reporter; inhibition, % at 38.7 µM; actives 9.2% (n = 290,000); AID 2315; in the data active means inhibition mostly above about 28%, no sharp cut-off; inactive means mostly below about 43%
Cycloheximide cs = counter-screen for Shiga toxin inhibitors: cycloheximide protein synthesis inhibition; max response, %; actives 12% (n = 300,000); cell reporter, cycloheximide protein synthesis inhibition counterscreen; AID 2314; in the data active means max response mostly above about 13%, no sharp cut-off; inactive means mostly below about 14%; further: read at 38.3 µM for the half of the compounds with a filed dose
NS1 function inh = blocks influenza NS1 protein function | Potency, µM (top dose mostly 46.1 µM) | actives 0.4% (n = 270,000) | AID 2326; calls by dose curve; further: actives are rising curves; nearly all actives have a fitted effect of over 50% in size
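Recovery from NS1-induced slow growth read by OD600 in budding yeast switched to galactose assay medium (pH 6.0, -URA) at 1:100 dilution. Compound 23 nl per well; the matching strain lacking NS1 serves as control.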
Pf growth 96h = inhibits malaria parasite growth, 96 h | P. falciparum luciferase reporter growth, 96 h | Potency, µM (top dose mostly 28.7 µM), actives largely listed as inhibitors | actives 6.9% (n = 320,000) | AID 504834
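P. falciparum expressing integrated firefly luciferase, in erythrocytes at 2% hematocrit, 0.05% parasitemia, incubated with compounds 96 h at 37 C, 5% CO2. Growth inhibition read as loss of luminescence; two-generation exposure targets delayed-death apicoplast inhibitors.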
Numbers stand for hits; i = inactive; ? = inconclusive; nt = no result shown; + = active, no number; [ ] = dose if it differs, or a comment. A selection: hits, their analogues and other compounds. The true share with any hit is near 21%. Unless noted, the call rests on the fitted dose curve; in most records, active means well fitted curve in the direction sought with a large enough effect; inconclusive means small, poorly fitted or top-dose-only effect, or another doubt; inactive means no such curve, though single readings can be large; an effect the other way counts as inactive or inconclusive.

SMILES	Sm TGR inh	Pf growth 48h	Shiga inhibitor	Cycloheximide cs	NS1 function inh	Pf growth 96h
O=C(O)/C(=C\c1ccco1)NC(=O)c1ccccc1	i	i	i	i	i	i
COc1ccc(NC(=O)CN(C)C(=O)c2ccc(-c3ccccc3Cl)o2)cc1	i	0.37µM	nt	nt	nt	0.329µM
COc1ccc(-n2c(SCC(=O)Nc3ccc(C)cc3)nc(O)c(Cc3ccccc3)c2=O)cc1	i	i	i	i	i	?
CCn1nnc2c(=O)oc3ccccc3c21	i	i	i	i	nt	4.1µM
CC(=O)c1cnc(Nc2cccc(Cl)c2Cl)s1	nt	i	81.2	37.2	i	i
COc1cccc(-c2nnc(SCc3ccc(C#N)cc3)n2Cc2ccco2)c1	39.8µM	?	i	i	i	i
N/C(=N\OC(=O)CN1C(=O)c2ccccc2C1=O)c1ccc(Br)cc1	i	i	i	i	i	i
O=C(OCC(=O)N1CCN(C(=O)c2ccco2)CC1)c1ccccc1	?	i	78	29	nt	i
CCOc1ccc(OCCC(=O)OCC(=O)N2CCN(S(=O)(=O)c3ccc(C)cc3)CC2)cc1	50µM	?	nt	nt	nt	i
CC(C)=CCC/C(C)=C/CC/C(C)=C/CC/C(C)=C/C(=O)O	nt	nt	i	i	nt	nt
O=C(Nc1ccc(C(=O)N2CCCCC2)cc1)c1nsc2ccccc12	i	nt	nt	nt	nt	nt
CCc1c(C)sc(NC(NC(C)=O)(C(=O)OC)C(F)(F)F)c1C#N (stereo unspecified)	50µM	i	i	i	i	?
COc1ccccc1NC(=O)Cc1noc(CSc2n[nH]c(N)n2)n1	i	i	i	i	nt	i
CCCn1c(SCc2nc(-c3ccc(OC)cc3OC)no2)nnc1-c1ccc(Cl)cc1	i	nt	nt	nt	nt	nt
CCCNC(=O)C1CCC(Cn2c(=O)c3sccc3n(CC(=O)N(CC)CC)c2=O)CC1 (stereo unspecified)	i	nt	nt	nt	nt	nt
C/C(CCN1CCc2nc(-c3ccccc3)c(-c3ccccc3)cc2C1)=N\O[C@H](C)c1cn([C@H](CO)Cc2ccccc2)nn1	?	9.28µM	i	i	i	13.1µM
COc1ccc(-c2nnc3ccc(SC)nn23)cc1	i	i	i	i	i	4.65µM
FC(F)(F)Oc1ccc(Nc2nc3ccccc3o2)cc1	i	i	76.8	33.1	i	?
COc1ccc2c(Cl)c(C(=O)NCCCn3ccnc3)sc2c1	i	?	i	20	i	i
COc1ccccc1NC(=S)NC1CCCCC1	i	i	i	i	i	9.3µM
Nc1c(C(=O)Nc2cccc(F)c2)c2ccccn2c1C(=O)c1ccccc1	i	nt	nt	nt	nt	nt
Cc1ccc(/C=N/N2CCCCC2)o1	i	i	56.1	38.5	nt	i
O=C(N/N=C/c1cccc(Br)c1)c1ccc(Br)cc1	i	i	i	22	nt	i
CCOC(=O)c1c(C)[nH]c(CCC(=O)NCc2cccc(C)c2)c1C	i	nt	nt	nt	nt	nt
Cc1cc2ncn(/N=C/c3ccc4c(c3)OCO4)c2cc1C	i	?	76	18	i	i
SMILES	Sm TGR inh	Pf growth 48h	Shiga inhibitor	Cycloheximide cs	NS1 function inh	Pf growth 96h
COc1cc2c(cc1OC)[C@@H]1Cc3cc4c(cc3[C@H](C2)N1C)OCO4	i	i	i	i	i	?
O=C(CSc1nc2cc(C(=O)O)ccc2c(=O)n1-c1ccc(F)cc1)Nc1ccc(F)c(F)c1F	i	nt	i	i	i	?
Cc1ccc(NC(=O)NCCN2CCN(C(=O)Nc3ccc(C)cc3)CC2)cc1	i	?	i	i	i	?
COc1ccc(CCNC(=O)c2cc(-c3ccc(C)cc3O)n[nH]2)cc1OC	i	nt	i	i	i	7.38µM
Cc1ccc(Nc2nnc(SCC(=O)Nc3cccnc3Cl)s2)cc1C	i	i	52	27	i	i
Nc1c(C(=O)Nc2ccc3c(c2)OCCO3)nnn1CCc1ccccc1	i	nt	56	20	i	i
O=C(COC(=O)CCSc1ccccc1)NCc1ccccc1	i	i	i	i	nt	i
O=C(c1ccccc1)c1ccc(N2CCNCC2)cc1	?	i	+	34.0	i	nt
COc1cccc(N2CC(=O)N(NC(=O)CSc3nc(C)cc(C)c3C#N)CC2=O)c1	i	i	i	i	i	?
Cc1cccc(NC(=O)c2cccc(S(=O)(=O)N3CCc4ccccc4C3)c2)n1	i	?	nt	nt	nt	i
O=C(Nc1sc2c(c1C(=O)NCCO)CCCC2)c1ccco1	i	i	i	i	i	i
CCn1ccnc1CN(C)Cc1cn(-c2ccc(C)cc2)nc1-c1cccc(C)c1	i	6.6µM	i	i	i	?
CC(=O)Nc1ccc(NS(=O)(=O)c2ccc(Cl)c(C(=O)O)c2)cc1	i	i	i	i	i	i
Cc1cc(C)nc(SCC(=O)Nc2ncc(Cc3cccc(Cl)c3Cl)s2)n1	i	i	i	i	i	i
O=C(C[n+]1ccccc1)N1c2ccccc2Sc2ccccc21	28.2µM	?	i	i	i	i
NC(=O)c1ccc(NC(=O)Nc2ccc3c(c2)OCO3)cc1	i	i	46.6	33.9	i	i
CC(=O)Nc1ccc(NC(=O)COc2ccc(Cl)cc2Cl)cc1	i	i	i	i	i	i
Cc1cccc2c1N(CCOc1ccc(C(C)(C)C)cc1)C(=O)C2=O	i	10.4µM	i	i	i	i
Cc1ccc(N/C=C2\C(=O)C3(C)CCC2C3(C)C)cc1C (stereo unspecified)	i	i	i	21	nt	?
O=C(NCCCc1ccncc1)C1CCC(=O)N(Cc2ccc(Cl)cc2)C1 (stereo unspecified)	i	i	i	i	i	10.4µM
CCOC(=O)/C(C#N)=C1\Nc2ccccc2N=C1N(CC(C)C)CC(C)C	i	2.33µM	i	i	i	i
CCOC(=O)N1CCC(NC(=O)c2cc(C(=O)Nc3cccc(C(F)(F)F)c3)ccc2CO)CC1	i	i	i	i	nt	2.3µM
Cc1ccc(S(=O)(=O)N2CCCC(C(=O)Nc3ccc(NC(=O)c4ccccn4)cc3)C2)cc1 (stereo unspecified)	i	?	i	9.1	i	nt
C/C(=N\Nc1ccc(S(=O)(=O)Nc2ccc(Cl)cc2)cc1[N+](=O)[O-])c1ccc(N2CCOCC2)cc1	i	?	i	i	i	4.15µM
CCCn1c(-c2ccc(OC)cc2)nc2ccccc21	i	?	i	13.2	i	?
O=C(O)c1ccccc1C(=O)Nc1ccccc1	i	i	i	i	i	nt
CCCCC(CCC(=O)NNC(=O)Cc1ccccc1)C(=O)O (stereo unspecified)	i	i	i	i	i	?
CCn1c(C)c(C(=O)NCCc2ccccc2)c2cc(OC)ccc21	i	i	i	18	i	i
Cc1ccc(OCCNC(=O)C2CCCCC2)cc1	i	i[5.75 µM]	i	i	nt	i
